Reference: PubChem BioAssay (NCATS)
Records with an inconclusive call do not appear. Where a call stands in place of a potency, no number is given. Calls of active or inactive are those of the source. Calls come from the whole dose curve; as a rule, active = well fitted cell-killing curve with a large enough effect; inconclusive = small, poorly fitted or top-dose-only effect, or effect the other way; inactive = no such curve, though single readings can be large or run the other way.

test: qHTS for Antimalaria activity screened against the NCATS CANVASS Library (AID 1347380); note: nearly all actives have a fitted effect of over 40% in size; conditions: P. falciparum Dd2 growth, SYBR Green fluorescence, 72 h; series mostly up to 28.7 µM
Excerpt: Natural products and their derivatives continue to be wellsprings of nascent therapeutic potential. However, many laboratories have limited resources for biological evaluation, leaving their previously isolated or synthesized compounds largely or completely untested. To address this issue, the Canvass library of natural products was assembled (https://tripod.nih.gov/canvass), in collaboration with academic and industry researchers, for quantitative high-throughput screening (qHTS) across a diverse set of cell-based and biochemical assays. The pure (>85% purity by liquid chromatography/mass spectrometry [LC/MS]) Canvass library of 346 natural products were submitted by 45 academic laboratories and companies around the world. We collected pure natural products to circumvent deconvolution and structure elucidation due to time and resource limitations. The library was formatted into 1536-well plates and evaluated in 50 qHTS (in an 11-pnt concentration series) bioassays with broad scope of disease-relevant mechanisms. The resulting data set from 50 different assays was then systematically analyzed to identify overall trends and specific natural products with interesting biological activities. Reported herein are the results of each individual qHTS and their corresponding assay protocol. The proliferation assay assesses the ability of compounds to inhibit the proliferation and/or have cytotoxic effects (72 hr) against the asexual erythrocytic growth of Plasmodium falciparum Dd2, as determined by a SYBRGreen fluorescence assay. National Center for Advancing Translational Sciences (NCATS), Rockville, MD National Institute of Health (NIH), Bethesda, Maryland
Malaria-screen protocol: Assay adopted from Plouffe et al. 2008 PNAS 105: 9059; PMID: 18579783. 1. In a biosafety cabinet, 3 uL of complete Malaria Growth Media (1x RPMI 1640 with L-glutamine + 5.5 g/L Albumax II + 367 uM Hypoxanthine + 25 mM HEPES + 0.25% Sodium Bicarbonate + 35 uM Gentamicin sulfate) was dispensed into a 1536-well black clear Cyclo-Olefin Polymer plate (Aurora Microplates) using a Multidrop Combi (Thermo Fisher Scientific Inc.). 2. 23 nL of compounds (in DMSO solution) were pin transferred into the assay plates using the Kalypsis pin-tool equipped with a 1536 well pin heads. Dihydroartemisinin (working concentration 29 uM) was used as a control and pin transferred (23 nL) at a titration series, final concentration 56 pM - 1.84 uM. 3. In a biosafety cabinet, five microliter of Malaria-infected RBCs: hematocrit 4% (final concentration of 2.5%), 0.3% parasitemia was added to the assay plates using the Multidrop Combi (Thermo Fisher Scientific Inc.). 4. The assay plates were incubated for 72 hours at 37C, 5% O2, 5% CO2, 90%N2, 95% humidity. 5. In the biosafety cabinet, 2 uL of Lysis buffer (20 mM Tris-HCl + 10 mM EDTA + 0.16% saponin + 1.6% Triton-X + 10x SYBR Green) was added to the assay plates using the Multidrop Combi followed by a 25 sec shake immediately after dispensing. 6. The assay plates we incubated further for 18 hours at 37C, 5%O2, 5% CO2, 90%N2, 95% humidity. 7. The fluorescence signal was read using the EnVision (PerkinElmer) plate reader (bottom read) using a 485/14 nm excitation and 535/25 nm emission filters.
Potency is the fitted concentration of half-maximal effect.

| SMILES | Potency |
| --- | --- |
| CC(=O)N[C@H]1CCN2CCC[C@H]12 | inactive |
| CC[N@@+]1([O-])C[C@]2(C)CC[C@@H](O)[C@@]34C5C[C@H]6CC[C@@]5(C(C[C@H]23)C41)[C@H](O)[C@@]6(O)CO (stereo not given in full) | inactive |
| CC[C@@H]1CN2CC[C@@]3(O)C(=Nc4cccc(OC)c43)[C@@H]2C[C@@H]1/C(=C\OC)C(=O)OC | 14900 nM (active) |
| CO[C@H](c1ccccc1)[C@H]1NC(=O)C(C)NC(=O)C(C[C@@H](C)CO)N(C)C(=O)[C@@H](C(O)c2cn(C(C)(C)C3CO3)c3ccccc23)NC(=O)C(C(C)C=C(C)C)NC(=O)C(CC(C)C)N(C)C(=O)C(C(C)C)NC1=O (stereo not given in full) | 292 nM (active) |
| CCN1C[C@]2(C)CC[C@H](O)[C@]34C1C(C[C@H]23)[C@@]12CC[C@H](CC14)[C@](O)(COC(=O)c1ccc(OC)c(OC)c1)[C@H]2O (stereo not given in full) | inactive |
| C/C=C1/CN2CC[C@]34C(=Nc5ccccc53)[C@@H]2C[C@@H]1[C@H]4C(=O)OC | inactive |
| CO[C@@H](/C=C/CC/C=C/C(=O)O)[C@@H](O)[C@H](C)/C=C(\C)[C@@H](O)[C@H](C)C(=O)CCCC1CC(=O)NC(=O)C1 | inactive |
| COc1ccc2c(c1)[nH]c1c(C)nccc12 | 5.4 nM (active) |
| CCC[C@H]1CC[C@H]2[C@H](C)CCC[C@H]2N1 | inactive |
| CCC(=O)CCCCC[C@@H]1NC(=O)[C@H]2CCCCN2C(=O)[C@H]([C@@H](C)CC)NC(=O)[C@H](Cc2cn(OC)c3ccccc23)NC1=O | 33.4 nM (active) |
| C[C@]12CC(O)C3[C@@H](CCC4C[C@@H](O)CC[C@@]43CO)[C@@]1(O)CCC2C1=CC(=O)OC1 (stereo not given in full) | inactive |
| c1ccc2c3c([nH]c2c1)CNCC3 | inactive |
| COc1ccc(C23Oc4cc(OC)cc(OC)c4[C@](O)([C@H](c4ccccc4)C2C(=O)NCCCCNC(=O)c2ccccc2)[C@@H]3O)cc1 (stereo not given in full) | inactive |
| O=C(c1ccccc1O)c1[nH]c(Cl)c(Cl)c1-n1c(C(=O)c2ccccc2O)cc(Cl)c1Cl | 472 nM (active) |
| NCCc1ccccc1 | inactive |
| CN(C)Cc1c[nH]c2ccccc12 | inactive |
| CNCCc1c[nH]c2ccccc12 | inactive |
| C[C@@H]1CC[C@@H](c2ccoc2)N2C[C@@]3(CC[C@@H]12)CS[C@@]1(CC[C@H]2[C@H](C)CC[C@@H](c4ccoc4)N2[C@@H]1O)C3 | 1880 nM (active) |
| CN1C(=O)[C@]23CC4C(C)(C)[C@@]5(C[C@@]41CN2CC[C@@]3(C)O)C(=O)Nc1c5ccc2c1OC=CC(C)(C)O2 (stereo not given in full) | inactive |
| C=C1[C@@H](C)[C@H]2[C@H](Cc3ccccc3)NC(=O)[C@]23OC(=O)/C=C/[C@H](O)CCC[C@@H](C)C/C=C/[C@H]3[C@@H]1O | 4200 nM (active) |
